PREPL inhibitor: human PREPL enzyme inhibition; Q4J6C6; hit rate 0.68% among 320,000; AID 2751; inhibition, % at 5.96 µM; recombinant PREPL, fluorescence polarization activity-based probe; in the data active = inhibition above about 43%;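 note: 0% = enzyme with DMSO and 100% = wells lacking enzyme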
Target sequence (Q4J6C6 whole entry, looked up): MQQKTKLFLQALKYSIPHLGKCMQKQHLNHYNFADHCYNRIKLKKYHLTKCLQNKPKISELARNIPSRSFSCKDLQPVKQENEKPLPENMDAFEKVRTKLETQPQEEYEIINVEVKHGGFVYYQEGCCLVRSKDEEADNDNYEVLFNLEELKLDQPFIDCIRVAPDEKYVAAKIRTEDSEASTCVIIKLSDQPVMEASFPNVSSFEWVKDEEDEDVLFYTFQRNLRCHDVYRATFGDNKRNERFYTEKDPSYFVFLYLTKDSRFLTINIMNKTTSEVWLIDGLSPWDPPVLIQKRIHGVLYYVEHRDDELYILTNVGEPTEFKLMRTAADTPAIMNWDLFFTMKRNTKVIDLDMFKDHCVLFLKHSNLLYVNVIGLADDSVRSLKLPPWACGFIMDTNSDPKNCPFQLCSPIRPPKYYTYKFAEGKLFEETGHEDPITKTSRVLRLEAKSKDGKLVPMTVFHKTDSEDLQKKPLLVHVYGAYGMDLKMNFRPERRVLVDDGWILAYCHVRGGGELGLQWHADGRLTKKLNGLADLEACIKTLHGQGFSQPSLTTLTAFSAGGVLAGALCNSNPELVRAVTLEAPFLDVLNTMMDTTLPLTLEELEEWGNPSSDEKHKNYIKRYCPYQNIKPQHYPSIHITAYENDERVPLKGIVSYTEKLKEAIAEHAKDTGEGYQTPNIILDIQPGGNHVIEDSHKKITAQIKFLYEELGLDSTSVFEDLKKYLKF
AI-2 QS mod: modulators of Vibrio harveyi AI-2 quorum sensing system; Vibrio harveyi JMH597 AI-2 luminescence/OD600 ratio, 9 h; hits give low values; strain lacks LuxN and CqsS sensors; 0 = neutral-control median; hit rate 0.4% among 300,000; activity change, % at 7.5 µM; in the data active = activity change below about -75%, passing the limit was not always enough;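 note: luminescence divided by OD600 gain over 9 h not by final OD600 alone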
CHT inh: inhibits the human high affinity choline transporter; Q9GZV3; CHT-expressing cells, membrane potential dye, choline response; hits give low values; B-score at 10 µM; hit rate 0.86% among 310,000;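 active = B-score over 3 SD under the library average, and starting fluorescence ratio not unusually high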;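 note: choline stimulus applied at its EC90 after an EC20 pre-addition; B-score computed on integrated fluorescence ratio after choline addition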
ALR H2O2 inh: human ALR oxidase inhibition via reduced H2O2; purified ALR, DTT oxidation, H2O2 HRP-luminol luminescence; inhibition, % (concentration not given with the values); hit rate 3.8% among 290,000;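 active = mean replicate inhibition above about 79%, with every replicate also reaching it, limit read from the data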
CHT PAM: allosteric activators of human choline transporter CHT; Q9GZV3; CHT-expressing cells, membrane potential dye, choline EC20; hits give high values; LV-AA mutant CHT in HEK293 cells; B-score at 10 µM; hit rate 0.49% among 310,000;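 active = initial fluorescence not abnormally high and integrated response B-score, plate-corrected, over 3 SD above library mean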
* = called active by the depositor; i = inactive; x = no result shown. Compounds with a hit are over-represented: about 5% of the library has one in this group of screens.

SMILES	PREPL inhibitor	AI-2 QS mod	CHT inh	ALR H2O2 inh	CHT PAM
CCN(C(=O)CSc1nc2nc(C)cc(C)n2n1)C1CCS(=O)(=O)C1 (centres undefined)	-8	26	i	x	i
CCc1ccc2nc(SCC(=O)N3CC(=O)Nc4ccccc43)c(C#N)cc2c1	-7	x	i	-4	i
CCc1ccc(OCc2cccc(C(=O)N/N=C\c3cnn(C)c3C)c2)cc1	x	14	x	x	x
COc1ccc(CNC(=O)CN(C)S(=O)(=O)c2ccc3c(c2)c(=O)n(C)c(=O)n3C)cc1	21	-5	i	-13	i
COc1ccc(NC2CCN(C3CC(=O)N(c4ccc(F)c(Cl)c4)C3=O)CC2)cc1 (centres undefined)	12	22	i	82*	i
S=c1nc[nH]c2nc[nH]c12	10	-154*	i	9	i
O=C1NC(=S)S/C1=C\c1cc2ccccc2nc1N1CCCCC1	-7	17	i	97*	i
Cc1oc(-c2cccs2)nc1CS(=O)CC(=O)NCCCOC(C)C (centres undefined)	4	20	i	99*	i
CN(CC(=O)Nc1ccc(N2CCOCC2)cc1)C(=O)COc1ccccc1F	-2	8	i	78*	i
CCOC(=O)C1=C(C)OC(N)=C(C#N)C1c1cc2ccccc2nc1N1CCCCC1 (centres undefined)	9	41	i	-21	i
O=C1C=C(c2cccc(CO)c2)C[C@@H](c2ccc(F)cc2)C1	-16	x	x	-2	x
COC(=O)c1sc(-c2ccccc2)cc1NC(C)=O	-23	2	i	2	i
O=C(CN1C(=O)NC2(CCCC2)C1=O)Nc1cc(Cl)ccc1N1CCCC1	0	12	i	87*	i
CO[C@H]1C=CO[C@@]2(C)Oc3c(C)c(O)c4c(O)c(c5c(nc6cc(C)ccn65)c4c3C2=O)NC(=O)C(C)=CC=C[C@H](C)[C@H](O)[C@@H](C)[C@@H](O)[C@@H](C)[C@H](OC(C)=O)[C@@H]1C	x	-219*	x	x	x
c1ccc(Nc2nc(CSc3ncn[nH]3)cs2)cc1	-5	14	i	94*	i
COC(=O)C1CCN(CC(=O)Nc2cc(Cl)ccc2OC)CC1	4	18	-9.7*	-3	i
COc1ccc2cnnc(SCC(=O)Nc3ccc(C(=O)O)cc3)c2c1OC	-2	37	i	99*	i
C=CCSc1nc(O)c(C2OC(=O)c3c2ccc(OC)c3OC)c(=O)n1-c1ccccc1 (centres undefined)	2	24	i	97*	i
CCc1c(C)[nH]n(-c2nc(-c3ccccc3)cs2)c1=O	-1	2	i	97*	i
Cc1ccc(NC(=O)c2cccc(C(=O)Nc3ccc(C)cc3C(=O)O)c2)c(C(=O)O)c1	8	-2	i	99*	i
CCN(CC)S(=O)(=O)c1ccc(NC(=O)CSc2ncnc3ccccc23)cc1	-6	12	i	98*	i
C/C(=N\NC(=O)CSc1nnc(C)s1)c1ccc(O)cc1	-2	11	i	99*	i
COc1cc(/C=C/C(=O)OCC(=O)N2CCN(C(=O)c3ccco3)CC2)ccc1O	19	17	i	99*	i
O=C(CCC1CCCCC1)Nc1ccccc1-c1ccccc1	4	36	i	0	i
Cc1cc(Cc2cc(C)c(N)cc2C)c(C)cc1N	7	9	i	97*	i
SMILES	PREPL inhibitor	AI-2 QS mod	CHT inh	ALR H2O2 inh	CHT PAM
CC(NC(=O)CN1C(=O)NC2(CCCC2)C1=O)c1ccc2ccccc2c1 (centres undefined)	0	x	x	x	x
C#CCCOC(=O)N1C2=NC(C(=O)OC)=C(C(=O)OC)[C@@H]3N(CC=C)c4ccccc4[C@]23C[C@H]1C(=O)OC	-4	14	i	0	i
CC(=O)NC1C(Oc2ccc3c(C)cc(=O)oc3c2)OC(COC(C)=O)C(OC(C)=O)C1OC(C)=O (centres undefined)	2	9	i	-6	i
COc1ccc(NC(=O)c2ccc(Br)c(S(=O)(=O)N3CCOCC3)c2)cc1	18	-4	i	x	i
CCCCNC(=S)NCCN1CCN(C(=S)NCCCC)CC1	-2	3	i	11	i
Cc1ccc2nc(CCc3ccc(N)cc3)[nH]c2c1	13	-6	i	99*	i
COC(=O)[C@@]12CCCN1[C@H](c1ccc(-c3ccc4c(c3)OCO4)cc1)[C@H]1C(=O)N(C)C(=O)[C@H]12	7	x	x	-45	x
Cn1cc([N+](=O)[O-])c(C(=O)NCc2cc3cc(Cl)ccc3[nH]2)n1	19	29	i	35	i
CC(=O)c1cccc(NC(=O)c2cc(=O)[nH]c3ccc(S(=O)(=O)N4CCOCC4)cc23)c1	-1	x	x	0	x
COc1cc(/C=N/NC(=O)CSCc2ccc([N+](=O)[O-])cc2)cc(OC)c1OC	0	14	i	98*	i
Cc1c(Cc2ccccc2)c(=O)oc2cc(OCC(=O)N3CCC(C(=O)O)CC3)ccc12	4	13	i	93*	i
O=C(NC1CCCCC1)C(c1ccc2ncccc2c1)N(Cc1ccco1)C(=O)c1ccc2c(c1)OCCO2 (centres undefined)	15	14	i	-4	i
O=C(CNS(=O)(=O)c1cccs1)NCc1ccccc1	0	-3	i	-5	i
CCN1C(=O)CCC(C(=O)O)C1c1ccc(OC)cc1 (centres undefined)	4	6	i	-7	i
Cc1ccc2c(c1)c1c(n2CC(O)CNC2CCCC2)CCCC1 (centres undefined)	41	35	i	89*	i
Cc1ccc(NC2CCCN(C(=O)c3cn(C)c4ccccc34)C2)cc1C (centres undefined)	23	15	i	92*	i
CC(=O)Nc1ccc(SCc2csc(C)n2)cc1	-1	-8	i	99*	i
COc1ccc(NC2CCCN(C(=O)c3ccc(C)c(N4CCNC4=O)c3)C2)cc1 (centres undefined)	10	20	i	98*	i
CC(=O)Nc1nc(C)c(-c2nc3ccc([N+](=O)[O-])cc3[nH]2)s1	20	32	i	-8	i
Cc1cc(NC(=O)CSc2ccc(-c3ccc(Br)cc3)nn2)no1	1	16	i	-6	i
COc1ccc2oc(C)c(C(=O)NN)c2c1	4	2	i	85*	i
O=C(NCc1ccco1)/C(=C\c1cccs1)NC(=O)c1ccco1	-11	10	i	-4	i
C=CCN=c1scc(-c2ccco2)n1/N=C/c1ccc(O)c(O)c1O	16	-1	i	99*	i
COc1ccccc1C(=O)O/N=C(/c1ccncc1)c1ccc([N+](=O)[O-])cc1	26	13	i	-7	i
Cn1cc(CN2C[C@]3(C)C[C@H]2CC(C)(C)C3)c(-c2ccc3c(c2)OCCO3)n1	31	6	i	-3	i
CC(C)(C)n1cnc2cc(NCc3ccccc3O)ccc21	19	-8	i	99*	i
